Assay results: PubChem BioAssay (Tox21)
Records with an inconclusive call do not appear. The source made the active and inactive calls. Unless noted, calls follow the shape of the full dose curve.

Legend:
[1] = Nuclear factor erythroid 2-related factor 2/antioxidant responsive element (Nrf2/ARE) small molecule agonists: qHTS cell viability counter screen in human keratinocytes (AID 1919968; active = well fitted curve in the direction sought with a large enough effect in the repeat runs; an effect the other way counts as inactive or inconclusive; also: nearly all actives have a fitted effect of over 55% in size; also: potency is read from the fitted curve at half-maximal effect)
Outline: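 Stably transfected HaCaT (KeratinoSens), 1,500/well. Test agents in DMSO were applied for 23 h, 37 C/5% CO2. CellTiter-Fluor was incubated 1 h before the fluorescence read.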

[2] = Nuclear factor erythroid 2-related factor 2/antioxidant responsive element (Nrf2/ARE) small molecule agonists: luciferase reporter gene qHTS assay in human keratinocytes (AID 1919969); also: nearly all actives have a fitted effect of over 35% in size; also: potency is read from the fitted curve at half-maximal effect
[3] = molecular target: Gonadotropin-releasing hormone receptor (Homo sapiens) (UniProt P30968); assay: Human gonadotropin-releasing hormone receptor (GnRHR) small molecule agonists, calcium flux assay in GnRHR-HEK293 cells (AID 1920063); also: nearly all actives have a fitted effect of over 35% in size; also: potency is read from the fitted curve at half-maximal effect
Outline: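 Stable human GnRHR HEK293 line. 18 h plating, then calcium dye for 1 h at 37 C. Agonist-mode compound addition from DMSO stocks; fluorescence monitored 3 min.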

[4] = molecular target: KiSS-1 receptor (Homo sapiens) (UniProt Q969F8); assay: Human kisspeptin (KISS1R) small molecule agonists, calcium flux assay in KISS1R-HEK293 cells (AID 1920064; active = well fitted curve in the direction sought with a large enough effect in the repeat runs; an effect the other way counts as inactive or inconclusive)
Outline: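 After overnight (18 h) culture at 37 C/5% CO2, human KISS1R-HEK293 cells received calcium dye for 1 h, then test compound; emission at 540 nm (excitation 480 nm) was tracked for 3 min.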

[5] = G protein-coupled receptor (GPCR) small molecule agonists, calcium flux assay: HEK293 wild type cell line counter screen (AID 1920065)
Outline: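 Following 18 h incubation at 37 C/5% CO2, plates got calcium dye for 1 h; compounds, ATP or DMSO were then pinned in and fluorescence followed kinetically (480/540 nm).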

[6] = p53 small molecule agonists, cell-based qHTS assay with human liver microsomes (AID 1963577)
Outline: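 Cells carrying a p53-responsive bla reporter were rested 5 h (37 C, 5% CO2) before compound transfer. Human liver microsomes plus NADPH, 0.5 mg/mL final apiece, supplied metabolism during the 16 h 37 C exposure.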

[7] = p53 small molecule agonists, cell-based qHTS assay with rat liver microsomes (AID 1963578)
Outline: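 Fluorescence from a beta-lactamase reporter under a p53 response element was measured after cells had been incubated 16 h at 37 C with test compound and rat liver microsomes plus NADPH (0.5 mg/mL final each).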

[8] = p53 small molecule agonists, cell-based qHTS assay with human liver microsomes: qHTS cell viability counter screen (AID 1963579); also: nearly all actives have a fitted effect of over 45% in size; also: potency is read from the fitted curve at half-maximal effect
Outline: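 Seed p53RE-bla cells at 4,000 per well; incubate 5 h at 37 C; add compound, human liver microsomes and NADPH; incubate 16 h at 37 C; add CellTiter-Glo; after 30 min at room temperature, read luminescence.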

[9] = p53 small molecule agonists, cell-based qHTS assay (AID 1963582; active = well fitted activation curve with a large enough effect in the signal ratio in the repeat runs, not every such curve was filed as active; the % refers to the signal ratio)
Outline: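 Measured: fluorescence from cleaved LiveBLAzer substrate. System: p53RE-bla cells, 16 h compound treatment at 37 C, 2 h substrate step at room temperature.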

[10] = molecular target: 5-hydroxytryptamine receptor 2A (Homo sapiens) (UniProt P28223); assay: 5-hydroxytryptamine receptor 2A (HTR2A) small molecule antagonists, cell-based qHTS assay (AID 1963586); also: nearly all actives have a fitted effect of over 45% in size; also: potency is read from the fitted curve at half-maximal effect
Outline: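 CHO cells stably expressing human HTR2A were plated for 18 h at 37 C, then loaded with calcium dye for 1 h. Compounds were preincubated 5 min at room temperature before DOI (4 nM solution) was added. Kinetic fluorescence was read for 3 min.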

[11] = molecular target: 5-hydroxytryptamine receptor 2A (Homo sapiens) (UniProt P28223); assay: 5-hydroxytryptamine receptor 2A (HTR2A) small molecule agonists, cell-based qHTS assay (AID 1963587); also: nearly all actives have a fitted effect of over 30% in size; also: potency is read from the fitted curve at half-maximal effect
Outline: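 CHO cells stably expressing human HTR2A, plated 18 h, loaded with calcium dye 1 h at 37 C. Agonist mode: compounds added and intracellular calcium fluorescence recorded kinetically for 2 min at 1 sec intervals.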

[12] = molecular target: Muscarinic acetylcholine receptor M1 (Homo sapiens) (UniProt P11229); assay: Cholinergic receptor muscarinic 1 (CHRM1) small molecule antagonists, cell-based qHTS assay (AID 1963588); also: nearly all actives have a fitted effect of over 40% in size; also: potency is read from the fitted curve at half-maximal effect
Outline: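 Compounds were tested at 15 concentrations in three independent runs. Dye-loaded CHRM1-CHO cells were exposed 5 min at room temperature before stimulation by acetylcholine added at 50nM. Intracellular calcium was read kinetically on FDSS for 3 min.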

[13] = molecular target: Muscarinic acetylcholine receptor M1 (Homo sapiens) (UniProt P11229); assay: Cholinergic receptor muscarinic 1 (CHRM1) small molecule agonists, cell-based qHTS assay (AID 1963589); also: nearly all actives have a fitted effect of over 35% in size
Outline: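 Kinetic fluorescence (1 s intervals) of calcium-sensitive dye in human M1 CHO cells after compound addition; cells pre-incubated 18 h at 37 C/5% CO2 and dye-loaded 1 h.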

[14] = cAMP Responsive Elements (CRE) small molecule antagonists, cell-based qHTS assay (AID 1963591; active = well fitted inhibition curve with a large enough effect in the signal ratio in the repeat runs, not every such curve was filed as active; the % refers to the signal ratio)
Outline: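 Reporter line CRE-bla HEK 293T in dialyzed-FBS DMEM; cells preincubated 18 h, treated 3 h with compound plus NKH477 (0.25 uM final); LiveBLAzer FRET, 2 h RT.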

[15] = molecular target: Beta-2 adrenergic receptor (Homo sapiens) (UniProt P07550); assay: Adrenergic beta2 receptor (ADRB2) small molecule antagonists, cell-based qHTS assay (AID 1963592); also: series mostly up to about 92 µM; nearly all actives have a fitted effect of over 50% in size
Outline: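 Assay format: CHO-ADRB2 cells, 18-20hr seeding at 37C/5% CO2, then compound plus 1nM isoproterenol agonist mix for 0.5hr RT. Homogeneous time-resolved fluorescence cAMP detection after 1hr, expressed as 665/615 nm ratio.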

[16] = molecular target: D(2) dopamine receptor (Homo sapiens) (UniProt P14416); assay: Dopamine D2 receptor (DRD2) small molecule agonists, cell-based qHTS assay (AID 1963594); also: nearly all actives have a fitted effect of over 35% in size; also: potency is read from the fitted curve at half-maximal effect
Outline: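 HEK293 cells stably expressing human DRD2, pre-treated with PDE inhibitor Ro20-1724 (0.1 mM final) and compound 10 min at room temperature, then stimulated with NKH477 (200nM […]) for 30 min. cAMP read by HTRF (665/620 nm).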

[17] = molecular target: D(2) dopamine receptor (Homo sapiens) (UniProt P14416); assay: Dopamine D2 receptor (DRD2) small molecule antagonists, cell-based qHTS assay (AID 1963595; active = well fitted inhibition curve with a large enough effect in the signal ratio in the repeat runs, with a control signal flat; the % refers to the signal ratio)
Outline: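 Antagonist mode in DRD2-HEK293 cells: after compound addition with 0.1 mM Ro20-1724, cells received quinpirole (12 nM) and NKH477 (200 nM) for 30 min at room temperature; HTRF cAMP read after 1 h detection.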

[18] = cAMP Responsive Elements (CRE) small molecule agonists, cell-based qHTS assay (AID 1963590)
Outline: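 Test agents in DMSO were incubated 3 h at 37 C/5% CO2 with CRE-bla HEK 293T cells seeded 18 h earlier; LiveBLAzer B/G FRET substrate was added and read after 2 h at room temperature.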

[19] = p53 small molecule agonists, cell-based qHTS assay: qHTS cell viability counter screen (AID 1963581); also: nearly all actives have a fitted effect of over 45% in size; also: potency is read from the fitted curve at half-maximal effect
Outline: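 qHTS counter screen: 16 h compound exposure at 37 C of p53RE-bla HCT-116 cells (4,000 per well, seeded 5 h prior), cell viability by ATP luminescence.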

[20] = p53 small molecule agonists, cell-based qHTS assay with rat liver microsomes: qHTS cell viability counter screen (AID 1963580); also: nearly all actives have a fitted effect of over 45% in size
Outline: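 Cytotoxicity counter screen: intracellular ATP measured by CellTiter-Glo luminescence in the same wells as the beta-lactamase reporter read, on HCT-116 p53RE-bla cells exposed 16 h at 37 C to compounds with rat liver microsomes and NADPH, each 0.5 mg/mL final.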
% is scaled to controls: 0 for no effect and ±100 for the full control effect.

Sequence of D(2) dopamine receptor (Homo sapiens) (P14416 whole entry, looked up): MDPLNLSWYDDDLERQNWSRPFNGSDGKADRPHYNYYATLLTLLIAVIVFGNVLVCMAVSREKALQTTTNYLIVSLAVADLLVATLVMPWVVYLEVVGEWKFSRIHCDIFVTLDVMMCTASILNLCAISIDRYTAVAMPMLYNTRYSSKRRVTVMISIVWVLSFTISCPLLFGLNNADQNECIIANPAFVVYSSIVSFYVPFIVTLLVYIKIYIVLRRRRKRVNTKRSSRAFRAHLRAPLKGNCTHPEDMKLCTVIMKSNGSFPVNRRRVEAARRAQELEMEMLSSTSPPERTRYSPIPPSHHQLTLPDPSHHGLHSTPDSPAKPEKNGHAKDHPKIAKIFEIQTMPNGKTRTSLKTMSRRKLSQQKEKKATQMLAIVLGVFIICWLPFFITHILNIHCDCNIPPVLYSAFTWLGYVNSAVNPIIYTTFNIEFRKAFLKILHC
Sequence of KiSS-1 receptor (Homo sapiens) (Q969F8 whole entry, looked up): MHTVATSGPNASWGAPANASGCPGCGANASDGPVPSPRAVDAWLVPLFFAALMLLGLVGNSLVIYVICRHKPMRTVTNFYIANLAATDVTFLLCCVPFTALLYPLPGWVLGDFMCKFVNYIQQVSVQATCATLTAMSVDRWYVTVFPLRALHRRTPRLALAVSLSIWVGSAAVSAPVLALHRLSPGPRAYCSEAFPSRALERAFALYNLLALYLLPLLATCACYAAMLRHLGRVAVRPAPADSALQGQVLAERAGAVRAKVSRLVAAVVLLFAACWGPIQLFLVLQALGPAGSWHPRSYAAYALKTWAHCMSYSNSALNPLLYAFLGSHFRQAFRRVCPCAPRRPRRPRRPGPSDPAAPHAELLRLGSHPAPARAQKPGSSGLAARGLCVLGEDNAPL
Sequence of Beta-2 adrenergic receptor (Homo sapiens) (P07550 whole entry, looked up): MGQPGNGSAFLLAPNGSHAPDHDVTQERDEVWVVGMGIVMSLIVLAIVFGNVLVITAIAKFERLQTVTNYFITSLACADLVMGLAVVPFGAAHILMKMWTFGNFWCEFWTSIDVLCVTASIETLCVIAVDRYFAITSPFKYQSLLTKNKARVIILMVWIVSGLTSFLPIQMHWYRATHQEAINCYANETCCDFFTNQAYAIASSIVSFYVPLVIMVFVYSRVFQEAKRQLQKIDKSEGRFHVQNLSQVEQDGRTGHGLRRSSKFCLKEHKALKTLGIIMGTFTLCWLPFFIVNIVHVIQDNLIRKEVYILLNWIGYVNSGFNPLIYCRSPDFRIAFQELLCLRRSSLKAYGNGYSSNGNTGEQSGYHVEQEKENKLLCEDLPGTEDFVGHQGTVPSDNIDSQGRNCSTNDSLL
Sequence of 5-hydroxytryptamine receptor 2A (Homo sapiens) (P28223 whole entry, looked up): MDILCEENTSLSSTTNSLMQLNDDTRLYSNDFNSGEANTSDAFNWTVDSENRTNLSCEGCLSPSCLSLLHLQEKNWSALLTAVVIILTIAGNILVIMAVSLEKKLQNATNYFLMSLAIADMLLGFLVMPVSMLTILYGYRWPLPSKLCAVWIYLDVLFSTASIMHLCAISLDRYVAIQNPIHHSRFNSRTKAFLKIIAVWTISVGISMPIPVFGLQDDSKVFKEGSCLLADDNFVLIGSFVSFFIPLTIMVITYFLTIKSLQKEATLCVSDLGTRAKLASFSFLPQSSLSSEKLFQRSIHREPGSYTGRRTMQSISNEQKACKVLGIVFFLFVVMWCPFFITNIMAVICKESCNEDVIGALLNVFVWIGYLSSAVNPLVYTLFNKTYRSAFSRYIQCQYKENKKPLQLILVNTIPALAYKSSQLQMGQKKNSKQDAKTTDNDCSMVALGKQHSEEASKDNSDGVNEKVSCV
Sequence of Muscarinic acetylcholine receptor M1 (Homo sapiens) (P11229 whole entry, looked up): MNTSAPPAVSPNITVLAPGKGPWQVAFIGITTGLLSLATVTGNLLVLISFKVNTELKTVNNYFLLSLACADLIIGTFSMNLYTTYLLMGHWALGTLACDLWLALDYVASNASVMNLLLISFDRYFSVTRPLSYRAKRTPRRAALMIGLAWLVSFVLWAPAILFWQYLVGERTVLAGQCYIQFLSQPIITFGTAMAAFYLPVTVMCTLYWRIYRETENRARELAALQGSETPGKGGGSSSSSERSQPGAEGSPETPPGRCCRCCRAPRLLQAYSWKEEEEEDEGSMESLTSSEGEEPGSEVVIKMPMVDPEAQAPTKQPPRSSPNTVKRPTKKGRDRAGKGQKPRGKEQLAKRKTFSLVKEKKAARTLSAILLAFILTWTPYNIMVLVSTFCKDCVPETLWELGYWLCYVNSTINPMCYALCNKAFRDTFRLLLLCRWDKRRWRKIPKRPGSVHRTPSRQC
Sequence of Gonadotropin-releasing hormone receptor (Homo sapiens) (P30968 whole entry, looked up): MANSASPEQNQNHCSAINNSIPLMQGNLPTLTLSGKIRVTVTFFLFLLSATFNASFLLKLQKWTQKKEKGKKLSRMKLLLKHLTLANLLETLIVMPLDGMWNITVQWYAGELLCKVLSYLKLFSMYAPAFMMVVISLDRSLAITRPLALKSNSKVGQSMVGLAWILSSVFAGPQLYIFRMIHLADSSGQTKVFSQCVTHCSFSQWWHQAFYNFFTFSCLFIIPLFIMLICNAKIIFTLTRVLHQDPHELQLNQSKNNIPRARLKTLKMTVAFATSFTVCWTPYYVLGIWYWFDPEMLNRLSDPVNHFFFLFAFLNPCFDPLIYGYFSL

CC(=O)C(C)=O
inactive: Potency [1] | Potency [2] | Potency [3] | outcome [4] | outcome [5] | Potency [6] | Potency [7] | Potency [8] | Potency [9] | Potency [10] | Potency [11] | Potency [12] | Potency [13] | Potency [14] | Potency [15] | Potency [16] | Potency [17]

Oc1ccc(C2CNCCc3c2cc(O)c(O)c3Cl)cc1 (stereo not drawn)
active: Potency [10] 0.259 µM | Potency [11] 0.151 µM
inactive: Potency [1] | Potency [2] | Potency [3] | outcome [4] | outcome [5] | Potency [6] | Potency [7] | Potency [8] | Potency [9] | Potency [12] | Potency [13] | Potency [18] | Potency [14] | Potency [17]

O=C(O)Cc1csc(-c2ccc(Cl)cc2)n1
inactive: Potency [1] | Potency [2] | Potency [3] | outcome [4] | outcome [5] | Potency [6] | Potency [7] | Potency [8] | Potency [19] | Potency [10] | Potency [11] | Potency [12] | Potency [13] | Potency [16] | Potency [17]

CCCCCCCCCCCCN(CCO)CCO
active: Potency [1] 30.5 µM | Potency [3] 30.8 µM | Potency [8] 45.6 µM | Potency [11] 48.8 µM | Potency [12] 11.8 µM
inactive: Potency [2] | outcome [4] | outcome [5] | Potency [6] | Potency [7] | Potency [13] | Potency [15] | Potency [16] | Potency [17]

CO[Si](CCCS)(OC)OC
inactive: Potency [1] | Potency [2] | Potency [3] | outcome [4] | outcome [5] | Potency [6] | Potency [7] | Potency [20] | Potency [19] | Potency [9] | Potency [10] | Potency [11] | Potency [12] | Potency [13] | Potency [18] | Potency [14] | Potency [15] | Potency [16] | Potency [17]

Cc1cc(OI)c(C(C)C)cc1-c1cc(C(C)C)c(OI)cc1C
inactive: Potency [1] | Potency [2] | Potency [3] | outcome [4] | outcome [5] | Potency [6] | Potency [7] | Potency [20] | Potency [19] | Potency [9] | Potency [10] | Potency [11] | Potency [12] | Potency [13] | Potency [18] | Potency [14] | Potency [15] | Potency [16] | Potency [17]

CCN(CC)CC(=O)Nc1c(C)cccc1C(=O)OC
inactive: Potency [1] | Potency [2] | Potency [3] | outcome [4] | outcome [5] | Potency [6] | Potency [7] | Potency [20] | Potency [19] | Potency [9] | Potency [10] | Potency [11] | Potency [12] | Potency [13] | Potency [18] | Potency [14] | Potency [15] | Potency [17]

O=c1cc(-c2ccccc2)oc2ccc3ccccc3c12
inactive: Potency [1] | Potency [3] | outcome [4] | outcome [5] | Potency [6] | Potency [7] | Potency [8] | Potency [9] | Potency [16]
active: Potency [2] 0.486 µM

CC/C(=C\C(=N/O)C(N)=O)C(C)[N+](=O)[O-] (stereo not drawn)
inactive: Potency [1] | Potency [2] | Potency [3] | outcome [4] | outcome [5] | Potency [6] | Potency [7] | Potency [20] | Potency [19] | Potency [9] | Potency [10] | Potency [11] | Potency [12] | Potency [13] | Potency [18] | Potency [14] | Potency [15] | Potency [16] | Potency [17]

C=C(C)C(=O)OCC1CCCO1 (stereo not drawn)
inactive: Potency [1] | Potency [2] | Potency [3] | outcome [4] | outcome [5] | Potency [6] | Potency [7] | Potency [20] | Potency [19] | Potency [9] | Potency [10] | Potency [11] | Potency [12] | Potency [13] | Potency [18] | Potency [14] | Potency [15] | Potency [16] | Potency [17]

CCN(CC)c1ccc2c(-c3ccc(S(=O)(=O)O)cc3S(=O)(=O)[O-])c3ccc(=[N+](CC)CC)cc-3oc2c1
active: Potency [1] 17.8 µM | Potency [3] 45.1 µM | Potency [11] 56.7 µM | Potency [16] 24.5 µM
inactive: Potency [2] | outcome [4] | outcome [5] | Potency [6] | Potency [7] | Potency [8] | Potency [9] | Potency [10] | Potency [12] | Potency [18] | Potency [14]

N#Cc1cc2ccccc2c2ccccc12
inactive: Potency [1] | Potency [2] | Potency [3] | outcome [4] | outcome [5] | Potency [6] | Potency [7] | Potency [8] | Potency [10] | Potency [11] | Potency [13] | Potency [18] | Potency [14] | Potency [15] | Potency [16] | Potency [17]

S=C(SSSSSSC(=S)N1CCCCC1)N1CCCCC1
inactive: activity, positive = activation [2] -39.1% [at 19 µM] | activity change [3] 9.84% [at 11.8 µM, active compounds read high] | activation [4] 1.75% [at 15.8 µM] | activation [5] 0.115% [at 11.8 µM] | activation [6] -17.2% [at 13.5 µM] | activation [7] -7.65% [at 13.6 µM] | activity change, negative = cytotoxicity [20] -21.4% [at 13.5 µM] | activity change, negative = cytotoxicity [19] 9.63% [at 13.5 µM] | activation [9] -6.37% [at 13.5 µM] | activity, negative = inhibition [10] -4.42% [at 12.7 µM] | activation [11] 13.8% [at 15.9 µM] | activity, negative = inhibition [12] -12.9% [at 12.6 µM] | activation [13] 2.41% [at 15.8 µM] | activation [18] -0.287% [at 19 µM] | activity change, negative = inhibition [14] -25.4% [at 18.9 µM] | activity change, negative = inhibition [15] 8.1% [at 19 µM] | activation [16] -0.326% [at 19 µM]
active: Potency [1] 0.134 µM

CCCCCCCCCCCCCC[n+]1ccccc1
active: Potency [1] 27.3 µM | Potency [3] 34.7 µM | Potency [8] 32.4 µM
inactive: Potency [2] | outcome [4] | outcome [5] | Potency [6] | Potency [7] | Potency [15] | Potency [16] | Potency [17]

CCCCCCCCCCCC(=O)NCCCN(C)C
active: Potency [1] 27.3 µM | Potency [3] 30.9 µM | Potency [8] 45.8 µM | Potency [19] 32.4 µM | Potency [10] 1.68 µM | Potency [12] 8.4 µM
inactive: Potency [2] | outcome [4] | outcome [5] | Potency [6] | Potency [7] | Potency [11] | Potency [13] | Potency [16]

CC(=O)Nc1ccc(S(=O)(=O)Nc2cc(C)on2)cc1
inactive: Potency [1] | Potency [2] | Potency [3] | outcome [4] | outcome [5] | Potency [6] | Potency [7] | Potency [20] | Potency [19] | Potency [9] | Potency [10] | Potency [11] | Potency [12] | Potency [13] | Potency [18] | Potency [14] | Potency [16] | Potency [17]
